The panel holds about 79,000 compounds, 15% with a hit somewhere; the sample as a whole holds those more often. The source made the active and inactive calls. Cut-off read from the data, not from the text of the source: active = growth inhibition above about 70%; inactive = the rest.
How the values were obtained:
[1] = NCI Yeast Anticancer Drug Screen. Data for the rad52 strain (AID 147);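 note: 0% = growth of vehicle-treated control cultures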; conditions: S. cerevisiae rad52 mutant growth inhibition, hits give high values
Outline: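 The repair-mutant yeast strain was incubated with compounds, then growth was read and inhibition derived relative to vehicle.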

[2] = NCI Yeast Anticancer Drug Screen. Data for the wt1 strain (AID 149);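 note: 0% = growth of vehicle-treated wt1 cultures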; conditions: S. cerevisiae wt1 strain (SPY 50644) growth inhibition, hits give high values
Outline: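 Compounds are added to wt1 yeast cultures. Growth is then measured. Inhibition is expressed relative to vehicle-treated controls.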

[3] = NCI Yeast Anticancer Drug Screen. Data for the rad50EPP+ strain (AID 151);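 note: 0% = growth of vehicle-treated control cultures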; conditions: S. cerevisiae rad50 mutant strain, hits give high values
Outline: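 Vehicle-normalised growth inhibition; rad50EPP+ yeast strain, altered in DNA damage repair, compound-treated.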

[4] = NCI Yeast Anticancer Drug Screen. Data for the mgt1 strain (AID 153); conditions: S. cerevisiae mgt1 mutant growth inhibition, hits give high values
Outline: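 Vehicle-normalized growth inhibition is determined in mgt1 yeast, a strain selected for a defined alteration in DNA repair or cell cycle control.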

[5] = NCI Yeast Anticancer Drug Screen. Data for the rad50 strain (AID 155);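 note: 0% = growth of vehicle-only cultures of the same strain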; conditions: S. cerevisiae rad50 strain growth inhibition, hits give high values
Outline: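 Inhibition values express reduced yeast growth in compound-treated cultures relative to vehicle-treated controls.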

[6] = NCI Yeast Anticancer Drug Screen. Data for the mec2-1 strain (AID 157); conditions: S. cerevisiae mec2-1 strain, hits give high values
Outline: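 Mutant yeast (mec2-1) grown with compound; growth inhibition relative to vehicle control reported.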

[7] = NCI Yeast Anticancer Drug Screen. Data for the rad14 strain (AID 159);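 note: 0% = growth of vehicle-treated control cultures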; conditions: S. cerevisiae rad14 strain growth inhibition, hits give high values
Outline: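 A mutant yeast strain defective in DNA damage repair is treated with compound; inhibition of its growth is scored against untreated, vehicle-exposed cultures.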

[8] = NCI Yeast Anticancer Drug Screen. Data for the sgs1 mgt1 strain (AID 161);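 note: 0% = growth of cultures given vehicle only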; conditions: S. cerevisiae sgs1 mgt1 strain, hits give high values
Outline: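 Percent growth inhibition was derived by comparing compound-exposed mutant yeast with vehicle-exposed cultures. The strain carries alterations in DNA damage repair.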

[9] = NCI Yeast Anticancer Drug Screen. Data for the CLN2oe strain (AID 163);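 note: 0% = growth of vehicle-only control cultures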; conditions: S. cerevisiae CLN2oe strain, hits give high values
Outline: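 Compounds are applied to yeast harbouring a defined cell-cycle control change; reduced growth compared with vehicle-treated controls gives the value.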

[10] = NCI Yeast Anticancer Drug Screen. Data for the cln2 rad14 strain (AID 165);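 note: 0% = growth equal to vehicle treated cultures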; conditions: S. cerevisiae cln2 rad14 strain, hits give high values
Outline: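 Readout is yeast growth inhibition versus vehicle-treated controls, using a strain with cln2 and rad14 alterations exposed to compound.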

[11] = NCI Yeast Anticancer Drug Screen. Data for the bub3 strain (AID 167); conditions: S. cerevisiae bub3 mutant strain, hits give high values
Outline: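 Steps: expose the mutant yeast strain to compound; grow alongside vehicle-treated cultures; measure growth; express inhibition against the vehicle cultures.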

[12] = NCI Yeast Anticancer Drug Screen. Data for the wt2 strain (AID 169);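 note: 0% = growth of vehicle-treated yeast cultures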; conditions: S. cerevisiae wt2 strain growth inhibition, hits give high values
Outline: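 Against vehicle-treated controls, the growth of yeast exposed to each compound was compared, and the inhibition was recorded.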

[13] = NCI Yeast Anticancer Drug Screen. Data for the mlh1 strain (AID 171);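 note: 0% = growth of vehicle-treated control cultures of the same strain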; conditions: S. cerevisiae mlh1 strain growth inhibition, hits give high values
Outline: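 Measured: yeast growth. Reference: vehicle-treated controls. Organism: strain with a defined alteration affecting DNA damage repair or cell cycle control, treated with compound.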

[14] = NCI Yeast Anticancer Drug Screen. Data for the sgs1 strain (AID 173);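 note: 0% = growth of vehicle-only control cultures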; conditions: S. cerevisiae sgs1 mutant, hits give high values
Outline: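 Each compound was added to cultures of the altered yeast strain. Growth was recorded, and inhibition was derived by comparison with vehicle controls.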

[15] = NCI Yeast Anticancer Drug Screen. Data for the mlh1 rad18 strain (AID 175); conditions: S. cerevisiae mlh1 rad18 strain growth inhibition, hits give high values
Outline: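 Genetically defined yeast (DNA repair-deficient) exposed to compounds; growth inhibition determined relative to vehicle.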

[16] = NCI Yeast Anticancer Drug Screen. Data for the rad18 strain (AID 177); conditions: S. cerevisiae rad18 mutant growth inhibition, hits give high values
Outline: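 Vehicle-treated cultures served as the baseline for scoring compound-induced growth inhibition in DNA-repair-mutant yeast.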

[17] = at 5.0 µM (retest, dose inferred, filed as 0.5)
[18] = at 50.0 µM (retest, dose inferred, filed as 5.0)

Measured: growth inhibition

CC(C)(C)c1nc2c(o1)C(=O)c1ccccc1C2=O
active: [1]; at 33.0 µM 89% | [1]; at 100.0 µM 98% | [2]; at 100.0 µM 95% | [3]; at 33.0 µM 87% | [3]; at 100.0 µM 97% | [4]; at 33.0 µM 75% | [4]; at 100.0 µM 95% | [5]; at 33.0 µM 90% | [5]; [18] 91% | [5]; at 50.0 µM 85.2% | [5]; at 100.0 µM 97% | [6]; [18] 77% | [6]; at 50.0 µM 94% | [6]; at 100.0 µM 94% | [7]; at 33.0 µM 79% | [7]; at 100.0 µM 98% | [8]; [18] 70% | [8]; at 50.0 µM 93.3% | [9]; at 100.0 µM 96% | [10]; at 50.0 µM 92.1% | [11]; at 33.0 µM 87% | [11]; [18] 90% | [11]; at 50.0 µM 93% | [11]; at 100.0 µM 97% | [12]; at 33.0 µM 72% | [12]; at 100.0 µM 94% | [13]; at 33.0 µM 81% | [13]; at 100.0 µM 96% | [14]; at 33.0 µM 88% | [14]; at 100.0 µM 95% | [15]; [18] 86% | [15]; at 50.0 µM 91.5% | [16]; at 33.0 µM 77% | [16]; at 100.0 µM 95%
inactive: [1]; at 1.2 µM -27% | [1]; at 3.7 µM -22% | [1]; at 11.0 µM 20% | [2]; at 1.2 µM -30% | [2]; at 3.7 µM -20% | [2]; at 11.0 µM -5% | [2]; at 33.0 µM 63% | [3]; at 1.2 µM -19% | [3]; at 3.7 µM -17% | [3]; at 11.0 µM -7% | [4]; at 1.2 µM -21% | [4]; at 3.7 µM -16% | [4]; at 11.0 µM 19% | [5]; at 1.2 µM -56% | [5]; at 3.7 µM -15% | [5]; [17] 23% | [5]; at 11.0 µM 32% | [6]; at 1.2 µM 11% | [6]; at 3.7 µM 15% | [6]; [17] 14% | [6]; at 11.0 µM 27% | [6]; at 33.0 µM 57% | [7]; at 1.2 µM -15% | [7]; at 3.7 µM -5% | [7]; at 11.0 µM 13% | [8]; [17] 32% | [9]; at 1.2 µM -3% | [9]; at 3.7 µM -8% | [9]; at 11.0 µM 6% | [9]; at 33.0 µM 65% | [10]; [17] 3% | [10]; [18] 42% | [11]; at 1.2 µM -3% | [11]; at 3.7 µM 12% | [11]; [17] 52% | [11]; at 11.0 µM 36% | [12]; at 1.2 µM -41% | [12]; at 3.7 µM -26% | [12]; at 11.0 µM 32% | [13]; at 1.2 µM -6% | [13]; at 3.7 µM -3% | [13]; at 11.0 µM 25% | [14]; at 1.2 µM 7% | [14]; at 3.7 µM -10% | [14]; at 11.0 µM 36% | [15]; [17] 21% | [16]; at 1.2 µM -25% | [16]; at 3.7 µM -14% | [16]; at 11.0 µM 4%

From PubChem BioAssay (NCI)
